Bioassay records (PubChem)
HSF1 activator: increases HSF-1 driven luciferase reporter signal; hit rate 1.7% among 300,000; AID 504408; activation, % at 9 µM; NIH3T3-HGL HSF-1 luciferase reporter, MG132, 8 h; 100% = twice DMSO control signal;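 active = mean replicate activation of at least 50% with a set share of replicates each reaching 50%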;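 note: 0% = median of the neutral control wells and 100% = twice that signal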
AHR act: activates the human aryl hydrocarbon receptor | P35869 | activation, % at 5 µM | hit rate 2.5% among 320,000 | AID 2796 | AHR-responsive luciferase reporter cells, luminescence; in the data active = activation above about 47%;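 note: 0% = vehicle wells and 100% = reference agonist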
HSF1 inhib: HSF1 inhibition; NIH3T3-HGL HSE-luciferase, MG132-induced, luminescence 8 h; hits give low values; activity change, negative = inhibition, % at 7.5 µM (by protocol); hit rate 0.77% among 300,000;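 active = more than half of replicate wells show activity change below -50%, luminescence cut by over half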;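 note: luciferase reports HSF-1 transcriptional activity via heat shock element; 0% = median of DMSO wells and -100% = zero luminescence signal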
NR0B1 inh: inhibitors of human orphan nuclear receptor DAX1 (NR0B1). P51843. HEK293 Gal4-DAX1 luciferase reporter, luminescence. inhibition, % at 6.75 µM. hit rate 0.99% among 340,000. AID 504766;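 active = inhibition above the mean over all tested compounds plus 3 SD, cut at about 4.2% in these data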;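 note: 0% = DAX1-transfected cells with DMSO and 100% = empty-vector control cells with DMSO; inhibition shows as a rise in luminescence from relieved DAX1 repression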
Target sequence (P51843 207-470 limits assumed): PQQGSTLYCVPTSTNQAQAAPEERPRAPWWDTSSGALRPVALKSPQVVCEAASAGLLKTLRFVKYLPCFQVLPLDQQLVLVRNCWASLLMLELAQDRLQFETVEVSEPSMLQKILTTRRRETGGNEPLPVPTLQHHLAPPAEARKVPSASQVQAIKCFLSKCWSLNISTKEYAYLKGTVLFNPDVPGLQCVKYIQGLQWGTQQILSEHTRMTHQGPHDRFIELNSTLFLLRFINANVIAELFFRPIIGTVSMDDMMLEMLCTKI
FXN GAA850 act: frataxin GAA850 promoter activation. HEK293 lucGAA850 FXN promoter luciferase reporter, 24 h; percent of 10 µM SAHA response. AID 540364. activation, % at 6 µM. hit rate 0.56% among 360,000;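 active = activation above the average of all compounds screened plus 3 SD, cutoff fixed separately per campaign, cut at about 7.5% in these data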;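 note: 0% = DMSO wells and 100% = 10 µM SAHA wells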
Active calls of the source: *; . = not tested or not shown. Rows were chosen to be rich in hits. Some 5.4% of all compounds tested hit in one or more screens of this group.

SMILES	HSF1 activator	AHR act	HSF1 inhib	NR0B1 inh	FXN GAA850 act
Cc1cc(C)n(CC(O)COc2ccc(Cl)cc2)n1 (centres undefined)	50.3*	-2.7	25.2	0.3	2.8
N#C/C(=C\c1cn(Cc2ccccc2)c2ccccc12)C(=O)NCc1ccco1	75.0*	5.7	42.3	-1.4	-1.6
Cc1cccc(Nc2nc(-c3ccc(O)c(O)c3)cs2)n1	-0.7	2.1	2.1	1.2	5.1
Cn1c2ccccc2c2cc(C(=O)NNS(=O)(=O)c3ccc(F)cc3)sc21	13.5	76.9*	16.5	-0.8	0.9
N#Cc1ccccc1NC(=O)CN1C(=O)NC(Cc2c[nH]c3ccccc23)C1=O (centres undefined)	.	78.1*	.	1.3	1.2
COc1ccc(/C=N/N2CCN(c3ccc(Cl)cc3)CC2)cc1O	14.9	-9.9	-6.7	-1.7	-1.9
O=C(CCC(=O)c1cccs1)OCc1ccc([N+](=O)[O-])cc1	.	-1.7	.	0.1	3.4
O=C(NCc1ccc(Cl)cc1Cl)Nc1ccccc1	71.5*	4.3	38.4	1.0	5.6
Cc1onc(-c2ccccc2)c1C(=O)Nc1sc2c(c1C(N)=O)CCC2	-66.0	5.3	-59.3*	-1.0	1.4
Cc1ccc(S(=O)(=O)N2CCN(Cc3csc(C)n3)CC2)cc1	30.9	-1.4	-3.1	-0.4	0.0
COCCCNC(=O)c1c(N)n(-c2ccc3c(c2)OCO3)c2nc3ccccc3nc12	5.3	51.9*	-10.2	-1.0	-3.1
Cc1cc(C)c(S(=O)(=O)Nc2ccc(N(C)C)cc2)c(C)c1-n1cnnn1	-69.7	0.1	-65.1*	1.2	-2.8
CCOC(=O)c1cnc(-c2ccccc2)nc1N	45.6	5.8	19.0	1.6	4.6
O=C(COC(=O)/C=C/c1cccs1)NC1CC1	10.0	1.2	-3.0	1.5	0.9
CCCc1cc(=O)n2nc(N3CCC(C(=O)Nc4cccc(C(C)=O)c4)CC3)sc2n1	3.9	4.3	2.1	0.6	-1.0
Cc1cc(N)ccc1-n1c(C)ccc1C	-11.1	109.6*	-5.8	-0.5	2.6
COc1ccccc1NC(=O)COC(=O)c1ccccc1C(=O)N1CCN(c2ccccc2)CC1	4.0	13.1	-3.2	0.0	-0.6
CC(C)(C)c1ccc(/C=C/C(=O)Nc2ccncc2)cc1	56.0*	5.5	39.8	-0.5	2.4
COCCNC(=O)c1c(N)n(/N=C/c2cccs2)c2nc3ccccc3nc12	-10.2	50.0*	5.0	0.4	-0.9
COCc1nnc(NC(=O)c2sc3ccccc3c2Cl)s1	20.3	1.1	10.8	-0.7	-0.1
CCOc1ccccc1N1CCN(Cc2cn[nH]c2-c2ccc(F)cc2)CC1	11.6	5.9	10.7	-1.4	1.9
Cc1ccc(NC(=O)CSc2n[nH]c(C)c2[N+](=O)[O-])cc1	-0.9	1.1	1.4	-0.7	0.1
O=C(NC1CCCCC1)c1cc(-c2ccc(F)cc2)on1	53.8*	-0.5	22.3	0.4	4.5
COc1ccc(N2CCN(CCCn3c(=S)[nH]c4ncccc4c3=O)CC2)cc1	-64.3	-0.2	-56.3*	-0.9	-2.3
COCCNC(=O)C(c1ccncc1)N(C(=O)c1sc(C)nc1C)c1cccc(C)c1 (centres undefined)	74.6*	5.4	32.3	0.2	1.9
SMILES	HSF1 activator	AHR act	HSF1 inhib	NR0B1 inh	FXN GAA850 act
CNC(=O)COc1ccc2oc3c(c2c1)CCCC3	19.0	7.1	1.3	0.3	1.1
Cn1c(=O)cc(SCC(=O)N2CCN(C3CCCCC3)CC2)c2ccccc21	25.9	31.5	-1.4	7.3*	2.0
CCOc1ccc(CN(C)CC(O)COC(c2ccc(OC)cc2)c2ccc(OC)cc2)cc1 (centres undefined)	56.7*	1.3	26.2	-1.2	-0.5
N#C/C(=C\C=C\c1ccccc1)C(=O)NCc1cccnc1	8.5	4.7	13.0	-0.9	1.1
Cc1cc(OCC(=O)Nc2cccnc2)c2c(C)c(C)c(=O)oc2c1	16.5	78.2*	0.1	0.0	-0.6
CN(c1ccccc1)S(=O)(=O)c1nnc(NC(=O)COc2ccccc2)s1	-9.5	7.8	-1.2	0.8	0.1
O=C1C(Nc2ccccc2)=C(NS(=O)(=O)c2ccccc2)C(=O)c2ccccc21	60.4*	56.8*	33.3	-0.9	4.5
CCCN(CCC)S(=O)(=O)c1ccc(C)cc1	3.1	-2.9	-6.7	-0.6	0.8
COC(=O)c1ccc(NC(=O)c2ccc3nc(C)sc3c2)cc1	-72.2	-9.5	-68.3*	-2.2	3.5
C=Cc1ccc(Cn2c(C)c(C(=O)NCc3cccc(C)c3)sc2=O)cc1	.	.	.	.	0.0
Cc1cc(Cl)c2cc3ccccc3cc2n1	-4.8	52.2*	-7.7	-1.1	-0.5
COc1cc2sc3ccc(-c4ccc(CN5CCOCC5)cc4)cc3c(=O)c2cc1OC	.	51.5*	.	-0.9	0.8
Cc1ccc(/C(C#N)=C\c2cn(C)c3ccccc23)cc1	.	75.5*	.	.	.
Cc1ccc(NC(=O)c2ccco2)c(NC(=O)c2ccc(Cl)cc2)c1	5.7	55.6*	1.0	-0.2	-3.7
CCOc1ccccc1NC(=O)COC(=O)c1nc2nccc(C)n2n1	.	1.6	.	0.9	-0.1
O=C(Nc1ccccn1)C1CCN(C(=O)c2ccc(Cl)cc2)CC1	.	.	.	-0.4	-2.0
CC(Oc1ccc2c3c(c(=O)oc2c1)CCC3)C(=O)NCC1CCC(C(=O)O)CC1 (centres undefined)	1.1	4.9	-2.1	4.7*	-0.6
CCCN(CCC)C(=S)NC1CC2C=CC1C2 (centres undefined)	51.9*	1.8	30.4	0.0	-0.3
O=[N+]([O-])c1ccc(O)c(C=Nc2ccc3nc(-c4ccccc4)[nH]c3c2)c1	6.9	66.7*	0.6	1.2	3.5
Cc1nc(-c2ccc(NC(=O)C3CCCCC3)cc2)cs1	56.8*	-0.9	21.5	2.1	2.7
CC1CC(c2ccccc2)NS(=O)(=O)O1 (centres undefined)	-10.2	-2.1	-1.6	0.4	2.0
COc1ccc(NC(=O)Nc2nnc(-c3ccccc3F)s2)cc1	21.0	71.5*	14.1	1.1	-0.8
Cc1ccccc1C(=O)NCC(=O)Nc1ccc(C)c(S(=O)(=O)N2CCCCCC2)c1	-17.0	1.4	2.4	-0.9	-1.6
Cc1cc(C)c(-c2cc(NC(=O)CSc3n[nH]c(N)n3)n(-c3ccccc3)n2)cc1C	3.0	56.2*	5.2	-0.6	2.1
COC1C=CC=C(C)C(=O)NC2=CC(=O)C(N)=C(CC(C)CC(OC)C(O)C(C)C=C(C)C1OC(N)=O)C2=O (centres undefined)	69.4*	.	69.4*	-2.0	-9.8
CCOC(=O)N1C(=O)[C@@](CC)(c2ccccc2)N1C(=O)OCC	-65.0	2.9	-55.2*	1.5	-0.5
COc1cnn(-c2cc(Oc3ccc(C)cc3)ncn2)c(=O)c1Cl	94.5*	-0.8	45.4	0.1	-0.7
Cc1cc(=O)[nH]c2c1c(=O)[nH]n2C1CC(C)N(C)CC1C (centres undefined)	-67.4	0.8	-57.1*	2.1	0.7
